# Data: ChEMBL document CHEMBL4888484, “Replenishing the malaria drug discovery pipeline: Screening and hit evaluation of the MMV Hit Generation Library 1 (HGL1) against asexual blood stage Plasmodium falciparum ,using a nano luciferase reporter read-out” (2022)
# Out of some 150,000 compounds screened, about 540 (0.36%) showed an effect of 50% or more. The sample as a whole holds a higher share of strong results than the screen did.
# System: Plasmodium falciparum
# Test: Primary screen in NF54 nanoGlo assay, in single point, at 2uM, 72h; a lower Z score goes with more inhibition
# Type: functional, Erythrocyte
# Settings: timepoint 72 hour
Compound,% Inhibition [%],Z score
C[N+]12CCCC[C@@H]1[C@H](COC(=O)c1ccccc1Cl)CCC2 (some centres not stated),7,-0.65
COc1ccccc1-c1nnc2c3ccc(Cl)cc3nc(N3CCN(C(=O)c4ccc(C)cc4)CC3)n12,-13,1.38
CN(C)c1nc2cc(NC(=O)Cc3noc4ccccc34)ccc2o1,-15,2.38
CNc1nc(Nc2ccc3c(c2)OCCO3)nc2ccccc12,89,-16.08
CCOC(=O)c1nsc(Cl)c1Cl,4,-0.44
O=C(N[C@H]1CCc2cc(F)c(F)c(F)c21)N1CCn2ncnc2C1,-5,1.12
C[C@H]1CCC[C@@H](NCCc2ccccc2)CCC/C=C/c2cc(O)cc(O)c2C(=O)O1,73,-6.47
Fc1cnc(OC2Cc3ccccc3C2)nc1,60,-5.26
CC1CCCC(C)N1S(=O)(=O)c1ccc(NC(=O)CCC(=O)c2ccc3c(c2)OCCO3)cc1 (configuration not stated),-4,0.64
CC(C)(C)OC(=O)C1C[C@@H](N)[C@@H](n2cc(C(C)(C)C)nn2)C1 (some centres not stated),-7,1.24
Nc1ncnc(NCCc2ccccc2)n1,2,-0.24
CC12CN(S(=O)(=O)c3ccc4c(c3)OCCO4)C3(C(=O)OCc4ccccc4)CC1CCC23C (configuration not stated),70,-8.79
Cc1ccc(Nc2nc(N)nc(CN3CCCCCCC3)n2)cc1,-5,0.66
O=c1[nH]c2cc(Br)c(S(=O)(=O)Nc3cccnc3)cc2[nH]1,3,-0.54
c1ccc(CN2CC[C@H](N3CCOCC3)C2)cc1,3,-0.34
O=C(c1csnn1)N1CCc2[nH]nc(-c3ccccc3F)c2C1,-7,1.02
CN(C)S(=O)(=O)N1CCC2(CCC(=O)N(CCc3ccccn3)C2)CC1,-12,1.7
CCn1ncnc1CNC1CC(c2ccc(Br)cc2)C1 (configuration not stated),-13,1.96
CCc1ccc(-c2cc3n(n2)C[C@@](C)(C(=O)NC2CCCCCC2)N(c2ccc(F)cc2)C3=O)cc1,0,0.02
O=C(Cc1ccc(N(Cc2cccc(F)c2)C(=O)C2CCCC2)cc1)NCCN1CCCC1,25,-2.85
NC(=O)Cc1nc(CC(F)(F)F)n(C2CCCCC2)n1,0,0.02

Compound,% Inhibition [%],Z score
CC1CC(Nc2ncnc3cc(Br)ccc23)CCN1C (configuration not stated),97,-8.72
FC(F)(F)c1cnc(N2CCOC3(CCOCC3)CC2)s1,105,-19.68
CC1=NO[C@H](C(=O)NCC2(Cn3ccnc3C)CC2)C1,-4,0.75
Cc1cnccc1NCCNCc1nc(C(C)C)cs1,6,-0.58
CCn1c(=O)sc2cc(NC(=O)c3ccc(C)cc3)ccc21,5,-0.91
CC(C)(C)OC(=O)N[C@@H]1CCCN(Cc2nc(-c3ccco3)no2)C1,-11,1.1
COc1ccc(CN2C(=O)Cc3ccccc3[C@@H](C(=O)O)[C@@H]2c2ccccc2)c(OC)c1,0,-0.05
COc1ccc(Cc2n[nH]c3c2CN(Cc2nccs2)CC3)cc1OC,6,-0.85
FC(F)(F)c1ccc(-c2nc(CN(Cc3ccccc3)Cc3ccccc3)cs2)cc1,0,0.08
COc1ccc(C2CN(Cc3ccccn3)CC2CN(Cc2ccc(F)cc2)C(C)=O)cc1 (configuration not stated),15,-1.72
COc1ccccc1N(C)Cc1c(C)noc1C,7,-0.98
Cc1oc(C2CCN(C(=O)Nc3cccc(F)c3C)CC2)nc1C(=O)N1CCCC1,-3,0.55
CN1CCN(C2(CNC(=O)Nc3ccccc3C(F)(F)F)CCCC2)CC1,-2,0.33
Cc1ccc(C(=O)N2CCCC[C@H]2c2nnc(-c3ccncc3)[nH]2)cn1,-12,2.36
O=C(Cn1nnc2ccccc21)N(Cc1ccccc1)C1(C(=O)Nc2ccc3c(c2)OCO3)CCCCC1,50,-5.71
Cc1ccc(NC(=O)c2cccc(F)c2)c(-c2nc3ccccc3nc2O)c1,-15,1.64
Cc1ccc2[nH]c3c(c2c1)CN(C)CCC3,4,-0.52
N#Cc1ccccc1OCCN1CCS(=O)(=O)CC1,-3,0.38
CC(CCO)C1(CNC(=O)NCC2CCCO2)CCC1 (configuration not stated),-7,1.25
Fc1cc(Cl)ccc1OC[C@@H]1CCCN2CCCC[C@H]12,17,-2.29
N#C[C@H]1C(=O)c2ccccc2N(Cc2ccccc2)C1=O,-5,0.84

Compound,% Inhibition [%],Z score
CC[C@@H](CNc1cc(NC2CC2)ncn1)C(=O)O,-7,1.58
CN(C(=O)OC(C)(C)C)[C@H]1CCCN(C(=O)c2ccn(C)c(=O)c2)C1,3,-0.37
CCCCn1c(NC(=O)c2ccccc2)c(S(=O)(=O)c2ccc(C)cc2)c2nc3ccccc3nc21,0,-0.03
O[C@@H](CNCCCn1ccnc1)COc1ccc(Cl)cc1Cl,26,-2.66
CC(C)C(=O)N(Cc1ccc(OS(=O)(=O)C(C)C)cc1)CC1CC1,-21,4
COc1ccc2cc3n(c2c1)C[C@@](C)(C(=O)NC1CCCC1)N(Cc1ccc(F)cc1)C3=O,73,-1.23
CC(C)N(C)C(=O)C1CCN(C(=O)[C@@H](N)C(C)(C)C)CC1,-1,0.1
COc1ccc(CNC/C=C/c2ccccc2)cc1,-20,2.3
OCc1cc(CO)c(O)c(CCc2ccccc2)n1,-7,1.32
COc1cccc(CNS(=O)(=O)c2cc(-c3c(C)nn4c3NC(=O)CCC4=O)ccc2OC)c1,2,-0.21
FC(F)(F)c1cccc(Nc2c3ccccc3nc3ccccc23)c1,10,-0.85
Cc1nc(NC(=O)NCCn2ncnn2)sc1C,31,-4.22
Cc1noc(C)c1CN1C[C@@H]2Oc3cc(F)ccc3C(=O)N(C)[C@@H]2C1,91,-10.61
O=C(CCN1C(=O)CCC1=O)Nc1cccc(S(=O)(=O)N2CCCCC2)c1,-4,0.89
O=C1[C@@H]2C(c3ccccc3Cl)=NO[C@@H]2C(=O)N1c1ccc2ccccc2c1,-9,1.2
CNC(=O)[C@H]1CCN(c2ncc(F)c(OC)n2)C1,-10,1.93
CCCCc1ccc(NCc2c[nH]c3ccccc23)cc1,1,-0.17
O=C(Nc1cnc2c(c1)COCC2)c1cccc(OC(F)F)c1,-1,0.19
Cc1ccc(NC(=O)c2c(C)nc3sc(C(=O)NCc4ccccc4)c(N)c3c2-c2cccs2)c(C)c1,61,-9.57
Cc1nc(Nc2ccc3c(c2)OCCO3)cc(-c2ccccc2)n1,5,-0.89
CCN1CCN(Cc2cccc3cccnc23)C(C)(C)C1=O,-9,1.65

Compound,% Inhibition [%],Z score
CC(=O)N[C@@H]1CN(Cc2nccn2Cc2ccccc2)C[C@H]1c1nccn1C,30,-1.12
COc1ccc2cc3n(c2c1)C[C@@](C)(C(=O)NC1CCCCCC1)N(CCN1CCCCCC1)C3=O,2,-0.31
CNC(=O)[C@@H]1C[C@H](NCc2cc(OC)c(OC)c(OC)c2)CN1CC(c1ccccc1)c1ccccc1,54,-11.4
CN1C[C@@H](N)C[C@H]1c1nc(COc2ccc(F)cc2)nn1CC(F)(F)F,1,-0.2
OCCN(CCO)C[C@H](O)COc1c(Br)cc(Br)cc1Br,-7,1.05
Cc1ccc(C(=O)N2CCC[C@H](CCC(=O)N3CCN(c4ccccn4)CC3)C2)s1,-8,1.24
CCc1cccc2c(C3=CCN(c4ccc5nnc(C(F)(F)F)n5n4)CC3)c[nH]c12,11,-2.04
CN(C)CC(O)COc1ccc(S(=O)(=O)c2ccc(OCC(O)CN(C)C)c(Cl)c2)cc1Cl (configuration not stated),54,-6.62
Cc1cccc(CN2CCN(C(=O)c3cc(C)nc(N)n3)[C@@H](C)C2=O)c1,-2,0.2
O=C(COc1ccc(Cl)cc1)N1CC[C@H](Oc2ccc3ccccc3n2)C1,-18,3.35
Cc1ccc(CC(=O)Nc2cc(C(F)(F)F)n(C)n2)cn1,-6,0.61
CC(C)[C@H](NC(=O)[C@H](Cc1ccccc1)n1cnnn1)c1nc2ccccc2[nH]1,-15,1.85
Cc1cccc(-n2c(=O)[nH]c3nc(NCCN(C)C)ncc3c2=O)c1C,50,-0.77
COc1ccc(CC(=O)N2C3COCC2C3)nc1,33,-3.69
COc1ccc(-c2cc(C(=O)N[C@H]3CCN(c4ccc(=O)[nH]n4)C3)c(C)n2C)cc1,82,-5.36
Cc1ccnc(N2CCC(O)(Cn3ccnc3)CC2)n1,-12,1.12
Cc1ccccc1-n1c(=O)n(C2CCCCC2)c(=O)c2c1ncn2Cc1ccccc1,-1,0.09
CCc1ccc(-c2cc3n(n2)C[C@@](C)(C(=O)NC2CCCCC2)N(c2cccc(C)c2C)C3=O)cc1,-2,0.32
